In all, about 200,000 compounds went through this assay and about 3,000 (1.5%) were called active.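 Rule for the calls: active = inhibition above about 50% when tested at 10 µM (limit read from the data); inactive = the rest.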 Only a selection was taken, and actives are over-represented in it overall.
These molecules were tested against Luciferin 4-monooxygenase (Photinus pyralis) (UniProt P08659) (assay: firefly luciferase enzyme inhibitors, primary screen, artefact control for luciferase-based inhibitor screens, biochemical, luminescence, ATPLite (AID 1006)). Conditions: 10 min, at 10 µM, hits give high values.
Chain of Luciferin 4-monooxygenase (Photinus pyralis) (P08659 whole entry, looked up): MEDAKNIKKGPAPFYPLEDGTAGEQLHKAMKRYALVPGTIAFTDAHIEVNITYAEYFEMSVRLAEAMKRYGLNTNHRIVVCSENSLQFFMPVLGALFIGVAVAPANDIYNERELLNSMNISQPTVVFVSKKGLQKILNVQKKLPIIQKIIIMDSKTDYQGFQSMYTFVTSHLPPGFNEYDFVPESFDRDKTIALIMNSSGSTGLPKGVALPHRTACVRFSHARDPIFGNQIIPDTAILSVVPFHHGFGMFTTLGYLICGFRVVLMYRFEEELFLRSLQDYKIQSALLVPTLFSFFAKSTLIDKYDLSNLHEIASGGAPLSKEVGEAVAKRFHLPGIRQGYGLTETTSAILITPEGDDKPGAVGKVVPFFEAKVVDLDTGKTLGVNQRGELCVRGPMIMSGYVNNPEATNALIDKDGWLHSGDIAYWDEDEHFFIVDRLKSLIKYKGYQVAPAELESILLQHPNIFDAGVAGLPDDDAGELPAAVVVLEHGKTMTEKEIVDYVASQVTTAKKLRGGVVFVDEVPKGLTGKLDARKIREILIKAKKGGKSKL

inhibition, active:
COc1ccc(-n2ncc3c(N4CCCc5ccccc54)ncnc32)cc1 54.9%
O=C(Nc1ccc2c(c1)CCC2)c1ccc(Br)s1 57.1%
O=C(Nc1cccc(O)c1)c1ccc(C(=O)c2ccccc2)o1 69.9%
Cc1ccc2nc(-c3cccc(Br)c3)cc(C(=O)Nn3cnnc3)c2c1 78.1%
O=C(CSC(=S)N1CCOCC1)c1ccccc1 72.6%
Cc1ccc(NC(=O)Nc2ccc3oc(C)nc3c2)cc1 70.8%

inhibition, inactive:
CCN(CC)C(=O)c1ccc(O)c(OC)c1 -4%
CC(C)C(NC(=O)C1CCC(C(C)(C)C)CC1)C(=O)NCCCN1CCCCC1 (stereo not drawn) -3%
CCCCN(C)CCNC(=O)CSCc1ccc(C)cc1 -9.7%
Oc1ccc(-c2[nH]ncc2-c2nc3ccccc3s2)c(O)c1 -7.2%
CC(=O)c1ccc(N2CCN(S(=O)(=O)c3c(C)[nH]c(=O)[nH]c3=O)CC2)cc1 -3%
CCOc1ncccc1C(=O)N(CC)CC(=O)Nc1ccc(NC(C)=O)cc1 -8.7%
COc1cc(C(=S)NC2CCCCC2)ccc1O -2.8%
O=C1CCCc2c1nc(-c1cccc(Cl)c1)n2O -1.6%
Cn1cc([N+](=O)[O-])c(C(=O)Nc2cnn(Cc3ccc(F)cc3)c2)n1 -8.5%
Nc1ncc(-c2cc3ccccc3oc2=O)s1 32.1%
CC1CC(C)CN(S(=O)(=O)c2ccc(C(=O)NN3CCOCC3)cc2)C1 (stereo not drawn) 0.2%
N#Cc1ccc(N2Cc3ccccc3/C2=N/C(=O)Nc2ccc(Cl)cc2)cc1 -4.6%
O=C(O)Cc1sc(-c2ccc(C(=O)O)cc2)nc1-c1ccccc1 -4.9%
O=C(Cc1cccc2ccccc12)Nc1ccc2oc(-c3ccccc3)nc2c1 2.6%
O=C(CSc1ccc2nnc(-c3ccccc3)n2n1)N1CCCc2ccccc21 4.5%
C/C(=N\N=C(N)N)c1ccc(Cl)cc1 -7.1%
COc1ccc(N2C(=O)/C(=C\c3ccco3)N=C2SCC(N)=O)cc1Cl -5.8%
Cc1cccc(C(=O)NNC(=O)c2cccc([N+](=O)[O-])c2)c1 -0.8%
COc1ccc(OCC(=O)NNC(=O)c2cccc(C)c2)cc1 -0.5%
c1csc(-c2nnc(COc3ccc4c(c3)OCO4)o2)c1 5.4%
COc1cc(/C=N/NC(=O)c2cc(C)n(-c3ccc(F)cc3)c2C)cc(OC)c1O 5.2%
Cc1ccc(NC(=S)N(Cc2ccco2)C(C)c2cccs2)cc1 (stereo not drawn) 3.7%

From PubChem BioAssay AID1006 (Sanford-Burnham Center for Chemical Genomics, 2008)
